The record followed here is PubChem BioAssay AID1825 (The Scripps Research Institute Molecular Screening Center, 2009).

The whole screen tested about 290,000 compounds, of which about 2,300 (0.79%) were called active. This is one part of a sample in which actives are shown more often than they occur. Rule as the data show it: active = inhibition above about 22%; inactive = the rest.

One may read the inhibition as the drop in the measured response relative to a control, in per cent.

The assay can be described thus: IEC-6 cell viability reduction – luminescence, cytotoxicity control for KLF5 inhibitor project, primary screen (AID 1825).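 Also: 0% = plate median of test compound wells and 100% = cytotoxic reference compound wells.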 To be noted: IEC-6 cytotoxicity, at 5 µM, active compounds read high.
For the compound `O=c1ccc2cc(S(=O)(=O)NCCCc3ccccc3)ccc2[nH]1`, the inhibition was -3.7% (inactive).
Then `COC(=O)c1c(NC(C)=O)sc(C(=O)Nc2ccccc2OC)c1C`, with -1.2% (inactive); and `CC(=O)NC1=NN(C(C)=O)C(C)(c2ccc(C)cc2)S1` (centres undefined), with -3.8% (inactive).
Under `CC(C)=C(NC(=O)c1ccccc1)C(=O)N/N=C(\C)c1ccccc1O` stands 4% (inactive).
Under `Cc1ccc(/C=C2\CCn3c2nc2cc(C(=O)O)ccc2c3=O)c(C)c1` stands 1.8% (inactive).
As to `COc1ccc(C)cc1Nc1nc(C)nc2c1oc1ccccc12`, the inhibition is 34.1% (active).
Under `CSc1ccccc1OCc1cc(C(=O)N2C[C@H]3CC[C@H]2C3)no1` stands 1.9% (inactive).
Then `Cc1ccc(NS(=O)(=O)c2ccc(C(C)(C)C)cc2)cn1`, with -0.9% (inactive).
Then `CC(=O)Nc1ccc(Nc2ncnc3c2nnn3Cc2ccccc2Cl)cc1`, with 1.1% (inactive).
As to `C[N+](C)(C)CCNC(=O)c1cc[n+](Cc2ccccc2)c(/C=N/O)c1`, the inhibition was -6.3% (inactive).
Under `COC(=O)C1=C(C)NC(=O)CC1c1ccccc1OC` (centres undefined) stands -0.1% (inactive); under `O=S(=O)(c1ccc(Br)cc1)N1CCC(c2nc3ccccc3[nH]2)CC1`, 43.7% (active).
For `Cc1cccc(NC(=O)C(C)SCc2ccccc2)c1` (centres undefined), the inhibition is 0.6% (inactive).
Then `CC(=O)Nc1ccc(Nc2c3ccccc3nc3ccccc23)cc1`, with 95.3% (active); and `Cc1cccc(N(C(=O)Cn2nnc(-c3ccc(C)o3)n2)C(C(=O)NC2CCCC2)c2ccncc2)c1` (centres undefined), with -3.9% (inactive); and `Cc1cccc(NC(=O)c2ccc(S(=O)(=O)N(C)CC3CCCO3)cc2)c1C` (centres undefined), with -2.6% (inactive).
For the compound `N#CC(C(=O)c1ccc(S(=O)(=O)N2CCCCCC2)cc1)c1nc2ccccc2[nH]1` (centres undefined), the inhibition is 3% (inactive).
For `COc1ccc(/C=C/c2noc(-c3ccccc3OC(C)=O)n2)cc1`, the inhibition was -0.4% (inactive).
Under `COc1ccc(NC(=O)/C(Cl)=C(/Cl)S(=O)Cc2ccc(C)cc2)cn1` (centres undefined) stands 99.6% (active); under `COc1cc2c(cc1OC)CN(C(=O)c1ccc(S(=O)(=O)N3CCCCCC3)cc1)CC2`, 0.2% (inactive); under `CCN(C(=O)C1CCCN(c2nc(-c3ccc(OC)cc3)no2)C1)c1ccc(OC)cc1` (centres undefined), -1.6% (inactive).
Under `CCN(C(=O)COC(=O)c1ccc(COc2ccc3c(C)cc(=O)oc3c2)cc1)C1CCS(=O)(=O)C1` (centres undefined) stands -1.8% (inactive); under `C=CCOC(=O)C1=C(C)NC(SCC(=O)OCC)=C(C#N)C1c1ccc(C)cc1` (centres undefined), 0.1% (inactive).
Under `CN1C(=O)[C@H]2[C@@H](C3CC3)N3C(=O)CN(Cc4ccccc4)C(=O)[C@@]3(C)[C@H]2C1=O` stands -1.7% (inactive); under `CN(C(=O)CN1C(=O)S/C(=C\c2ccccc2F)C1=O)C1CCS(=O)(=O)C1` (centres undefined), -4.8% (inactive); under `CCOC(=O)c1cnc(-n2nc(C)cc2C)nc1Nc1cccc(C(C)=O)c1`, 1.3% (inactive).
For the compound `C/C(=N\N(C)C)c1ccc(OCCOc2ccc([N+](=O)[O-])cc2)cc1`, the inhibition is 2.8% (inactive).
In the case of `O=C(NC(Nc1nc2ccc([N+](=O)[O-])cc2s1)(C(F)(F)F)C(F)(F)F)c1ccccc1`, the inhibition was 28% (active).
Then `Cc1cc(C(C)(C)C)n2nc(C)c(-c3ccccc3)c2n1`, with 0.2% (inactive); and `Cc1nc(Nc2ccc3c(c2)OCCO3)c2nnn(Cc3ccccc3Cl)c2n1`, with 22.2% (active); and `Cc1nn(CCCC(=O)NCc2ccccc2Cl)c(=O)c2nccn12`, with -5.6% (inactive).
Under `O=C(Nc1cccnc1Cl)c1cc(-c2ccccc2O)on1` stands -3.1% (inactive).
Under `O=C(CSc1ncn[nH]1)N/N=C/c1ccc(F)cc1` stands 2.8% (inactive).
As to `CCCOn1c(-n2nc(C)cc2C)nc2ccccc2c1=O`, the inhibition is 54.7% (active).
Under `COCCN1C(=O)C(=O)/C(=C(/O)c2ccc(S(=O)(=O)N3CCOCC3)cc2)C1c1ccc(OC)c(OC)c1` (centres undefined) stands 5.3% (inactive); under `COc1ccc(CC(=O)N/N=C(\C)c2ccccn2)cc1`, 2% (inactive).
`Cn1cc(CNC(=O)c2ccc(OC3CCN(Cc4ccccn4)CC3)cc2)cn1`: the inhibition is 5.4% (inactive).
On to `C=Cc1ccc(C(=O)N2CCCC(CCC(=O)N3CCN(c4ccccn4)CC3)C2)cc1` (centres undefined), for which the inhibition is -8.1% (inactive).
Under `CCc1ccc(OCC2c3cc(OC)c(OC)cc3CCN2C(C)=O)cc1` (centres undefined) stands 9% (inactive); under `Cc1ccc(OCCOc2cccc(/C=N/NC(N)=O)c2)cc1`, 3.9% (inactive).
In the case of `O=[N+]([O-])c1ccccc1S(=O)(=O)Nc1cccc2cccnc12`, the inhibition is 55.6% (active).
Under `Cn1c(=O)[nH]c(=O)c2c1nc(N1CCN(C(c3ccccc3)c3ccccc3)CC1)n2CCO` stands -7.4% (inactive); under `COc1ccc(N2CCN(S(=O)(=O)c3ccc4c(c3)NC(=O)C(C)C(=O)N4)CC2)cc1` (centres undefined), 1% (inactive).
Under `Cc1nnc(NC(=O)Nc2ccc(Cl)c(Cl)c2)s1` stands 4.3% (inactive); under `CCOC(=O)N1CCN(C(=O)c2cn(C)c3ccc(S(=O)(=O)N(CC)CC)cc3c2=O)CC1`, -5.4% (inactive).
Under `CCn1c(C)nc2c1C(=O)c1ccccc1C2=O` stands 22.2% (active); under `COc1ccc(N2CC(C(=O)N[C@@H](C)C(=O)N3CCCCC3)CC2=O)cc1` (some centres undefined), 4.5% (inactive).
As for `Cc1ccc(S(=O)(=O)N2CCN(C)CC2)cc1`, the inhibition was -1.1% (inactive).
Then `Oc1cccc(/C=N/Nc2ccc(Cl)nn2)c1O`, with 99.5% (active); and `CN(C)c1nc(=Nc2cccc(Cl)c2)ss1`, with 56.2% (active); and `Cc1ccc(-c2cc(=O)c3ccc(F)cc3[nH]2)cc1`, with -6.3% (inactive).
Under `CN1CCN(c2ccc(NC(=O)c3ccccc3)cc2)CC1` stands -2.5% (inactive); under `C=CCc1ccccc1OCC(=O)N/N=C/c1ccccc1OCC`, 1.4% (inactive); under `COc1ccc(S(=O)(=O)Nc2ccc3c(c2)OCO3)cc1Cl`, 0.7% (inactive).
Under `Nc1c(C(=O)NCc2ccccc2)nnn1Cc1cccc(Cl)c1` stands 24.6% (active); under `CC(C)C(=O)Nc1c2c(nn1-c1ccccc1)CSC2`, -4.2% (inactive); under `O=c1[nH]cnc(O)c1C(c1ccc(F)cc1)c1c(O)nc[nH]c1=O`, -4.2% (inactive).
Turning to `Cc1cccc(OCc2ccc(C(=O)Nc3ccc(F)cc3)cc2)c1`, the inhibition was 0.7% (inactive).
Then `COc1ccc(NC(=O)c2cccc(NC(=O)c3ccco3)c2)c(OC)c1`, with 4.3% (inactive); and `COc1cc(OC)c(OC)cc1/C=N/Nc1ncnc2c1[nH]c1ccc(C)cc12`, with -4.4% (inactive); and `COc1cc(Br)c(-c2sc(Nc3ccccc3)n[n+]2-c2ccccc2)cc1OC`, with -5.7% (inactive).
Under `COC(=O)C(C)Sc1nc2c(c(=O)n(C)c(=O)n2C)n1Cc1cccc(C)c1` (centres undefined) stands -2.6% (inactive).
Then `Cc1ccc(N2C(=O)C(Cc3ccccc3)NC2=S)cc1` (centres undefined), with 24.6% (active); and `COc1ccc(C2=Nc3cc(C)ccc3OC2)cc1`, with -0.6% (inactive).
